# Screens deposited in PubChem BioAssay by National Center for Advancing Translational Sciences (NCATS).
# Rows were chosen to be rich in hits. Some 19% of all compounds tested hit in one or more screens of this group.
# Pf growth 96h = P. falciparum growth inhibition at 96 hour, primary screen for plastid delayed-death inhibitors; P. falciparum luciferase reporter growth, 96 h; Potency, µM (top dose mostly 28.7 µM), for inactives: top-dose activity change, negative = inhibition, usual class: inhibitors; hit rate 6.9% among 320,000; also: potency is read from the fitted curve at half-maximal effect; % is scaled to controls: 0 for no effect and ±100 for the full control effect
#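 Delayed-death screen, second-generation endpoint: infected erythrocytes, 2% hematocrit, 0.05% parasitemia final; 96 hours at 37 C, 5% CO2; luciferase detection reagent; luminescence decrease equals reduced growth.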
# Pf growth 48h = inhibits P. falciparum growth in the first generation, 48 h | P. falciparum luciferase growth in erythrocytes, 48 h | Potency, µM (doses to about 28.7 µM), without a hit: at the top dose activity change, negative = inhibition, usual class: inhibitors | hit rate 5.9% among 310,000 | AID 504832; also: potency is read from the fitted curve at half-maximal effect; % is scaled to controls: 0 for no effect and ±100 for the full control effect
#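 In quantitative HTS format, infected erythrocytes bearing luciferase-reporter parasites were treated for a single generation at 37 C. Luminescence after adding detection reagent served as the growth measure.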
# CHX counter = affects cycloheximide protein synthesis inhibition readout, counter-screen. AID 2314. cell reporter, cycloheximide protein synthesis inhibition counterscreen. max response, %. hit rate 12% among 300,000; in the data active = max response mostly above about 13%, no sharp cut-off; inactive = mostly below about 14%; also: read at 38.3 µM for the half of the compounds with a filed dose; 0% is about no effect
# Marburg entry inh = inhibitors of Marburg virus binding or cell entry; Potency, µM (highest dose often 37.8 µM), for inactives: at the top dose activity change, negative = inhibition, actives largely listed as inhibitors; hit rate 1.8% among 300,000; AID 540276; Marburg virus pseudotyped entry inhibition, cell reporter; calls by dose curve; tested in HEK293 cells; also: potency is read from the fitted curve at half-maximal effect; % is scaled to controls: 0 for no effect and ±100 for the full control effect
# Shiga toxin inh = blocks Shiga toxin action in Vero cells. Vero cells, Shiga toxin protein synthesis inhibition reporter. inhibition, % at 38.7 µM. hit rate 9.2% among 290,000. AID 2315; in the data active = inhibition mostly above about 28%, no sharp cut-off; inactive = mostly below about 43%; also: 0% is about no effect
# Lassa entry inh = blocks Lassa virus binding to or entry into cells. Lassa virus pseudotype entry inhibition, cell reporter. Potency, µM (top dose mostly 37.9 µM), for inactives: at the highest dose activity change, negative = inhibition, most hits filed as inhibitors. hit rate 1.2% among 300,000; calls by dose curve; tested in HEK293 cells; also: potency is read from the fitted curve at half-maximal effect; % is scaled to controls: 0 for no effect and ±100 for the full control effect; nearly all actives have a fitted effect of over 50% in size
# An asterisk follows results filed as active; i = inactive; ? = inconclusive; . = no result given; [ ] = dose if it differs, or a comment. Unless noted, calls follow the shape of the dose curve; as a rule, active = well fitted inhibition curve with a large enough effect; inconclusive = small, poorly fitted or top-dose-only effect, or another doubt; inactive = no such curve, though single readings can be large or run the other way.
SMILES,Pf growth 96h,Pf growth 48h,CHX counter,Marburg entry inh,Shiga toxin inh,Lassa entry inh
CCOC(=O)[C@@H]1[C@H]2COc3ccc(Br)cc3[C@H]2N2C(=O)N(c3ccc(C)cc3)C(=O)[C@]12C,12µM*,?,-2,.,-6,.
CCOC(=O)/C=C1\Nc2ccccc2SC1=O,.,?,3,-21%[46.1 µM],-13,-21%
Cc1ccc2c(c1)c1c(n2CC(O)CN2CCOCC2)CCCC1 (centres undefined),?,-9%,-3,.,.,.
CCOC(=O)C1=NN(C(=O)c2ccc(OC)cc2)C(O)(c2ccc(Cl)cc2)C1 (centres undefined),17%,-8%,-1,?,19,-12%
O=C(NCc1cccnc1)c1cn(-c2ccccc2)nc1-c1ccccc1,31%,53%,21*,11%[14.2 µM],20,-7%
Cc1ccc(C(=O)Nc2nnc(C)s2)cc1,1%,i,27*,?,64*,-24%
O=C(Nc1sc2c(c1C(=O)NC1CC1)CCCCCC2)c1ccco1,11%,-19%,-1,10%,14,3%
COc1cccc(NC(=O)CN(C)C(=O)CCCc2nc3ccccc3s2)c1,?,-4%,.,1%,.,-14%
Cn1c(=O)n(C)c2cc(N3CCCC3)c(NC(=O)Nc3ccccc3)cc21,.,.,.,-1%[46.1 µM],.,?
COc1ccc(C(CNC(=O)c2ccc(C)c(S(=O)(=O)N3CCCCC3)c2)N(C)C)cc1OC (centres undefined),-2%,-22%,-1,.,4,.
Cc1ccc(C(C)(C)C)c(SCC(=O)Nc2nnc(C)s2)c1,-12%,-7%,-1,7.1µM*,-5,7.1µM*
C[C@@H](NC(=O)[C@@H]1Cc2ccccc2CN1C(=O)OC(C)(C)C)C(=O)NC1CCCCC1,13µM*,?,10,6%[46.1 µM],-2,-1%[46.1 µM]
CCOC(=O)c1cc(C(C)(C)C)oc1CN,.,?,-3,14%,-3,20%
COc1ccc(CC(=O)Nc2ccc(-c3cn4ccccc4n3)cc2)cc1,.,70%,25*,-24%,112*,?
Cc1nn(Cc2ccccc2)c2c1C(c1ccco1)C(C#N)=C(N)O2 (centres undefined),.,-15%,1,4%,-21,-14%
Cc1ccc(C(=O)N[C@@H](C)CN2C3=NC[C@H](C(C)C)N3C[C@H]2Cc2ccc(O)cc2)cc1Br,9.3µM*,?,1,.,8,.
CCOC(=O)C1=C(C)Nc2ccc(C)cc2S1,-11%,42%,-2,-6%[46.1 µM],8,-3%
CCOC(=O)C1CCCN(C(=O)C(C)Oc2ccc(Cl)cc2Cl)C1 (centres undefined),?,?,-3,-9%,-11,-2%
COc1ccc(NC(=O)N2CCCC2C(=O)Nc2ccccc2F)cc1 (centres undefined),2.6µM*,17%,-3,?,2,7%
COc1ccccc1CN(Cc1cc2cc3c(cc2[nH]c1=O)OCCO3)Cc1nnnn1Cc1ccco1,1µM*,?,-2,-7%,-13,-3%
CCCn1c(CN2CCN(C(=O)c3ccco3)CC2)nc2cc(S(=O)(=O)N(C)C)ccc21,9.3µM*,10µM*,.,-5%,.,1%
C=CCN1C(=O)c2ccc(C(=O)N(C)CC(=O)Nc3ccc(OCC)c(OCC)c3)cc2C1=O,4%,-12%,.,-4%,.,-2%
O=C(/C=C/c1c(Cl)cccc1Cl)N1CCN(c2ncccn2)CC1,.,17%,4,1%[46.1 µM],-13,6%
O=C(NCC(=O)N1CCC(N2CCCCC2)CC1)C1CCCCC1,1.2µM*,9%,-2,5%,-6,-2%
CCN1CCN(c2cc(C)c3cc(NC(=O)c4cnccn4)ccc3n2)CC1,-20%,.,4,.,24,.
SMILES,Pf growth 96h,Pf growth 48h,CHX counter,Marburg entry inh,Shiga toxin inh,Lassa entry inh
COC(=O)c1nc(N)sc1-c1ccc(Cl)cc1,?,9%,-1,?,17,?
CN(C)S(=O)(=O)c1ccc(Cl)c(NC(=O)CSc2nc3c(cc2C#N)C(=O)CC(C)(C)C3)c1,?,?,-1,-6%,-2,?
CCOc1ccc(C(C)(C)C)cc1S(=O)(=O)n1nc(C)cc1C,8.3µM*,4.7µM*,0,?,-6,10%
O=C(Nc1ccc(Br)cc1)C1Cc2ccccc2O/C1=N\O (centres undefined),?,12%,55*,.,111*,.
CN(c1ccccc1)S(=O)(=O)c1ccc(NC(=O)c2ccco2)cc1,-18%,6%[5.75 µM],14,?,20,?
Cc1nn(C)cc1/C=N/O,.,3%,-1,?,-11,-25%
CSc1nc(Cl)cc(Nc2ccc(O)cc2)n1,49%,205%,42*,-21%[46.1 µM],63,8%
Cc1ccc(NC(=O)c2cc(C)on2)cc1,0%,110%,56*,?,62,?
O=C(CSc1nnc2n1CCCCC2)Nc1ccc(N2CCOCC2)cc1,37%,29%,-2,11%[46.1 µM],11,11%
COCCCNC(=S)N1CCN(c2nc(-c3ccccc3)cs2)CC1,?,-7%,-2,.,-4,.
Cc1ccc(C)c(S(=O)(=O)N2CCN(C(=O)[C@@H](NC(=O)c3ccc(F)cc3)C(C)C)CC2)c1,?,9.3µM*,.,.,.,.
CC(=O)C1=C(O)C(=O)N(c2ccc(C)cc2)C1c1ccccn1 (centres undefined),8%,14%,22*,15%[46.1 µM],37*,24%
CCOC(=O)/C=C(/C)N1N=C(c2ccc(OC)cc2)CC1c1cccc([N+](=O)[O-])c1 (centres undefined),?,?,46*,12%,113*,2%
COc1ccc(NC(=O)NC23CC4(C)CC(C)(CC(C)(C4)C2)C3)cc1OC,?,2.6µM*,-3,?,-16,?
CCN(CC)c1ccc(/C=N/n2c(C)cc(C)cc2=O)cc1,7%,7.4µM*,-3,9%,1,-11%
Cc1ccc(NC(=O)/C(=C\c2cccnc2)NC(=O)c2ccco2)cc1,3.3µM*,?,7,-8%[46.1 µM],31,-1%
Cc1ccc(CNC(=O)COc2ccccc2-c2ccccc2)cc1,10µM*,-14%,-1,5%,12,-9%
CCS(=O)(=O)n1nc(-c2ccc(Cl)cc2)nc1SCc1ccccc1,117%,188%,19*,11%,60*,?
Cc1ccc(-c2csc3ncn(CC(N)=O)c(=O)c23)cc1C,?,-9%,-2,.,9,.
O=C(CN1CCN(c2ncccn2)CC1)N1CCCc2c1c(=O)oc1ccc(O)cc21,?,?,-1,3%,-3,0%
CCN(CC)S(=O)(=O)c1ccc(C(=O)OCC(=O)Nc2ccc(-c3nc4ccc(C)cc4s3)cc2)cc1,279%,227%,74*,?,115*,?
COc1ccc2[nH]c3c(c2c1)CCN1C(=O)C(CC(=O)NC(C)(C)C)C[C@H](C(=O)N2CCOCC2)[C@@]31CCC1CCCC1 (some centres undefined),.,.,.,-2%,.,.
COC(=O)c1ccc(-n2c(CCC(=O)O)ccc2-c2ccccc2)cc1,3.7µM*,-3%,11,.,28,.
O=C(Nc1ccc(F)c([N+](=O)[O-])c1)c1ccc2c(c1)OCCO2,-25%,67%,33*,?,55*,?
CCOC(=O)c1c(NC(=O)CSc2nnc(C)c(=O)[nH]2)sc(C)c1-c1ccc(C)cc1,3%,-5%,-5,?,-1,-7%[46.1 µM]
